Consider 39 molecules from PubChem BioAssay (NCI).

The panel holds about 83,000 compounds, 20% with a hit somewhere; the sample as a whole holds those more often.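 Testing used 96-well plates and a 48-hour single-concentration exposure. Example: -40 means 40% of the starting cells died.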 Values without a mark were called inactive. The source made the active and inactive calls. The calls were made as follows: active = growth percent below 10; inactive = the rest.

The first experiment has as its system HCT-116 colon. The experiment can be described thus: NCI-60 one-dose screen, 48 h (100 = growth as untreated, 0 = no growth, -100 = all killed). The conditions noted are these: 10 µM unless noted.
Take `COc1cc(CN(c2ccc(C)cc2)C2OC(=O)c3ccccc32)cc(OC)c1OC` (stereo not drawn): the growth was 6.74% (active).

Regarding `COc1cc2c(c(OC)c1O)C(=O)C(OC)C(c1ccc(O)c(O)c1)O2` (stereo not drawn), the growth was 3.39% (active).

`ClCc1c(Cl)c(Cl)c(Cl)c(CCl)c1Cl`: the growth was -76.8% (active).

As to `Brc1ccsc1Br`, the growth is 105%.

As to `CCCCSc1ncnc2c1ncn2C1CCCCO1` (stereo not drawn), the growth was 100%.

On to `Clc1ccc(-c2cnc3c(-c4ccnc(N5CCNCC5)c4)cnn3c2)cc1`, for which the growth is -68.3% (active).

Take `O=C1Nc2ccccc2/C1=C\c1nc(C2CCN(S(=O)(=O)c3ccc(F)cc3)CC2)n2ccccc12`: the growth was 64.8%.

Turning to `COc1cc(/C=C/c2cc(/C=C/c3ccc(O)c(OC)c3)n(C(=O)Nc3ccc(F)c(Cl)c3)n2)ccc1O`, the growth was 2.15% (active).

Consider `O=C(Nc1cccc(-n2ccc3c(NC(=O)c4ccccc4)nccc32)c1)c1ccc(N2CCOCC2)c(C(F)(F)F)c1`, for which the growth is 12.5%.

As for `CCOC(=O)c1cc(N)nc2ccccc12`, the growth was 102%.

In the case of `CCOC(=O)Cc1cc(Br)c(OCc2ccccc2)c(Br)c1`, the growth was 93.8%.

`CCOC(=O)C1C(=O)C=C(c2ccccc2)CC1c1sc(N(C)Cc2ccccc2)nc1Cl` (stereo not drawn): the growth is 80.1%.

Turning to `O=c1c2cc(Br)cc(Br)c2nc(-c2ccc(Cl)cc2)n1/N=C\c1ccccc1F`, the growth is 32.8%.

Regarding `CCN(CC)c1cc(C)c(Cc2c(OC)ccc3ccccc23)cc1C`, the growth is 86.2%.

Take `CCN(C(=O)CCl)C(C)(C)C(SSSC(c1ccc(Cl)cc1)C(C)(C)N(CC)C(=O)CCl)c1ccc(Cl)cc1` (stereo not drawn): the growth is 48%.

On to `O=C(Nc1ccc(Br)cc1)c1ccc(Cl)c(Cl)c1`, for which the growth was 20.8%.

With `COc1ccc2nc(C)cc(Sc3nc4ccccc4s3)c2c1`, the growth is 24.5%.

Turning to `C[C@@H]1N=C(c2ccc3ccccc3c2)Nc2nc3ccccn3c2C1=O`, the growth was 18.3%.

As for `CC(C)[C@@H]1C=C2CC[C@H]3[C@](C)(CN)CCC[C@]3(C)[C@H]2CC1`, the growth was 31.3%.

Consider `O=C(Nc1ccc(-n2ccc3c(NC(=O)c4ccccc4)nccc32)cc1)c1ccc(N2CCOCC2)c(C(F)(F)F)c1`, for which the growth was 6.59% (active).

As for `COc1ccc(CNc2c3ccccc3nc3ccccc23)cc1F`, the growth was 12.3%.

In the case of `Cc1cc(O)ccc1Sc1ccccc1[N+](=O)[O-]`, the growth was 98.1%.

Turning to `O=C(C(=O)N1CCCC1)c1cn(CCCn2cc(C(=O)C(=O)N3CCCC3)c3cc(Br)ccc32)c2ccc(Br)cc12`, the growth was 58.6%.

As for `COc1cc(/C=N/NC(=O)Cn2c(-c3ccc(C)o3)nc3ccccc32)ccc1OCc1ccccc1`, the growth is 71.9%.

For `CCOCCNc1ccc(S(=O)(=O)c2ccc(N)cc2)cc1N`, the growth was 102%.

As for `CC(C)(C)c1ccc(OC(=O)Nc2ccccc2)cc1`, the growth was 97.4%.

For the molecule `CCOC(=O)c1cc(C(=O)OCC)c(C)nc1C`, the growth was 105%.

For `Cc1ccc(OC2=C(C#N)C(=N)N3C(=NN2)Sc2c(C)ccc(C)c23)cc1`, the growth was 106%.

For the molecule `COc1cccc(NC(=O)OC(C)C)c1`, the growth was 101%.

Turning to `CCCCCCCCCCCC1=NC(C)(C)CN1C(C)C`, the growth was 21.5%.

For `O=C(Nc1ccccc1)c1cc2ccccc2s1`, the growth is 75.8%.

For the molecule `CC(C)(C)[Si](C)(C)OC1[C@@H](CNC(N)=O)O[C@@H](n2cnc3c(NC(=O)Nc4ccccc4)ncnc32)[C@H]1O[Si](C)(C)C(C)(C)C` (stereo partly drawn), the growth is 0.343% (active).

Consider `O/N=C/c1ccncc1`, for which the growth is 118%.

Turning to `COc1ccc2nc3ccccc3c(NCc3ccc(C)cc3)c2c1`, the growth was 8.58% (active).

With `C=C(C)[C@@H]1CC[C@]2(C(=O)NC(COC(=O)C(Cl)Cl)(COC(=O)C(Cl)Cl)COC(=O)C(Cl)Cl)CC[C@]3(C)[C@H](CC[C@@H]4[C@@]5(C)CC[C@H](OC(C)=O)C(C)(C)[C@@H]5CC[C@]43C)[C@@H]12`, the growth is -16.7% (active).

For `C#Cc1cccc(Nc2nc3cc([N+](=O)[O-])ccc3nc2Nc2ccc(O)cc2)c1`, the growth was -11.9% (active).

In the case of `N#CCCn1cnc2c(N)ncnc21`, the growth was 99.1%.

`O=C(CCl)N1c2ccccc2Oc2ccc3ccccc3c21`: the growth was -98.8% (active).

For the molecule `CC(C)c1ccc(-c2cnc3nonc3n2)cc1`, the growth was 10.2%.

In a further experiment the test system is HCC-2998 colon. The experiment is described as above. The conditions noted are these: 10 µM unless noted.
Turning to `COc1cc(CN(c2ccc(C)cc2)C2OC(=O)c3ccccc32)cc(OC)c1OC` (stereo not drawn), the growth was 4.25% (active).

Regarding `COc1cc2c(c(OC)c1O)C(=O)C(OC)C(c1ccc(O)c(O)c1)O2` (stereo not drawn), the growth is 20.1%.

Turning to `ClCc1c(Cl)c(Cl)c(Cl)c(CCl)c1Cl`, the growth was 88.6%.

Consider `Brc1ccsc1Br`, for which the growth is 105%.

On to `CCCCSc1ncnc2c1ncn2C1CCCCO1` (stereo not drawn), for which the growth is 111%.

Take `Clc1ccc(-c2cnc3c(-c4ccnc(N5CCNCC5)c4)cnn3c2)cc1`: the growth is -43% (active).

`O=C1Nc2ccccc2/C1=C\c1nc(C2CCN(S(=O)(=O)c3ccc(F)cc3)CC2)n2ccccc12`: the growth was 59.8%.

Regarding `COc1cc(/C=C/c2cc(/C=C/c3ccc(O)c(OC)c3)n(C(=O)Nc3ccc(F)c(Cl)c3)n2)ccc1O`, the growth is 9.75% (active).

As to `O=C(Nc1cccc(-n2ccc3c(NC(=O)c4ccccc4)nccc32)c1)c1ccc(N2CCOCC2)c(C(F)(F)F)c1`, the growth is 8.77% (active).

Consider `CCOC(=O)c1cc(N)nc2ccccc12`, for which the growth is 111%.

In the case of `CCOC(=O)Cc1cc(Br)c(OCc2ccccc2)c(Br)c1`, the growth is 98.5%.

For the molecule `CCOC(=O)C1C(=O)C=C(c2ccccc2)CC1c1sc(N(C)Cc2ccccc2)nc1Cl` (stereo not drawn), the growth was 109%.

Consider `O=c1c2cc(Br)cc(Br)c2nc(-c2ccc(Cl)cc2)n1/N=C\c1ccccc1F`, for which the growth is 85.4%.

For `CCN(CC)c1cc(C)c(Cc2c(OC)ccc3ccccc23)cc1C`, the growth was 100%.

`CCN(C(=O)CCl)C(C)(C)C(SSSC(c1ccc(Cl)cc1)C(C)(C)N(CC)C(=O)CCl)c1ccc(Cl)cc1` (stereo not drawn): the growth is 85.6%.

As for `O=C(Nc1ccc(Br)cc1)c1ccc(Cl)c(Cl)c1`, the growth was 67.7%.

On to `COc1ccc2nc(C)cc(Sc3nc4ccccc4s3)c2c1`, for which the growth is 73.8%.

For the molecule `C[C@@H]1N=C(c2ccc3ccccc3c2)Nc2nc3ccccn3c2C1=O`, the growth was 77%.

With `CC(C)[C@@H]1C=C2CC[C@H]3[C@](C)(CN)CCC[C@]3(C)[C@H]2CC1`, the growth is -40.1% (active).

Turning to `O=C(Nc1ccc(-n2ccc3c(NC(=O)c4ccccc4)nccc32)cc1)c1ccc(N2CCOCC2)c(C(F)(F)F)c1`, the growth was 40.8%.

Consider `COc1ccc(CNc2c3ccccc3nc3ccccc23)cc1F`, for which the growth is 5.83% (active).

In the case of `Cc1cc(O)ccc1Sc1ccccc1[N+](=O)[O-]`, the growth was 97.5%.

For `O=C(C(=O)N1CCCC1)c1cn(CCCn2cc(C(=O)C(=O)N3CCCC3)c3cc(Br)ccc32)c2ccc(Br)cc12`, the growth was 81.6%.

`COc1cc(/C=N/NC(=O)Cn2c(-c3ccc(C)o3)nc3ccccc32)ccc1OCc1ccccc1`: the growth is 103%.

Regarding `CCOCCNc1ccc(S(=O)(=O)c2ccc(N)cc2)cc1N`, the growth was 101%.

With `CC(C)(C)c1ccc(OC(=O)Nc2ccccc2)cc1`, the growth was 107%.

As for `CCOC(=O)c1cc(C(=O)OCC)c(C)nc1C`, the growth is 103%.

Regarding `Cc1ccc(OC2=C(C#N)C(=N)N3C(=NN2)Sc2c(C)ccc(C)c23)cc1`, the growth was 106%.

With `COc1cccc(NC(=O)OC(C)C)c1`, the growth is 96.7%.

On to `CCCCCCCCCCCC1=NC(C)(C)CN1C(C)C`, for which the growth was -58.5% (active).

As for `O=C(Nc1ccccc1)c1cc2ccccc2s1`, the growth is 48.9%.

As for `CC(C)(C)[Si](C)(C)OC1[C@@H](CNC(N)=O)O[C@@H](n2cnc3c(NC(=O)Nc4ccccc4)ncnc32)[C@H]1O[Si](C)(C)C(C)(C)C` (stereo partly drawn), the growth was 19%.

Take `O/N=C/c1ccncc1`: the growth was 102%.

On to `COc1ccc2nc3ccccc3c(NCc3ccc(C)cc3)c2c1`, for which the growth is -57.9% (active).

As to `C=C(C)[C@@H]1CC[C@]2(C(=O)NC(COC(=O)C(Cl)Cl)(COC(=O)C(Cl)Cl)COC(=O)C(Cl)Cl)CC[C@]3(C)[C@H](CC[C@@H]4[C@@]5(C)CC[C@H](OC(C)=O)C(C)(C)[C@@H]5CC[C@]43C)[C@@H]12`, the growth was 66.1%.

On to `C#Cc1cccc(Nc2nc3cc([N+](=O)[O-])ccc3nc2Nc2ccc(O)cc2)c1`, for which the growth was 5.14% (active).

With `N#CCCn1cnc2c(N)ncnc21`, the growth was 113%.

For the molecule `O=C(CCl)N1c2ccccc2Oc2ccc3ccccc3c21`, the growth was 103%.

With `CC(C)c1ccc(-c2cnc3nonc3n2)cc1`, the growth is 61.1%.
